B1: chr10:99876058:99876159:-|3pUTR|ENSG00000107554|msi1|FALSE|bound_elsewhere (ssRNA)
RNA: GGGAGUUCUACAGUCCGACGAUCUUGAGCCUAAUGGAAGACUGGAUGUCUUUCUUCUUCAUCCAAGCACCCUAAUGACUGUUUAGUUACAUCCAUAGAUGCAGACAACAUAACACCUGUGACUUACUUGAAUUGGGAUAAGCCCAACAGAGGAUUGAGCAUCA
B2: ENSG00000107021:stop:overlap|stop_codon|ENSG00000107021|stop_codon|NA|stop_codon (ssRNA)
RNA: GGGAGUUCUACAGUCCGACGAUCACCCCAUCACAGAUGUCUGCCAGAUCCUGCAGAAAGCCAAGGAGCUCCAAGACUCAAAGUAGCCCGGCGGCAAGAGGCCCAUGUUCCGGAGAGAAGCCUCCCGACCCUGUGCCCUGGCUCCAACAGAGGAUUGAGCAUCA
B3: ENSG00000136451:be:win_2701|3pUTR|ENSG00000136451|bound_else_gene|NA|bound_elsewhere_windowed (ssRNA)
RNA: GGGAGUUCUACAGUCCGACGAUCUGUAAAUAUGGACAUCACUUUUUUUUUCUUUGAGAAAACACUUGUAUCAGCUUUGUGGUGUUUUCAGGGAGACAGCUGUCUGCAUUCCCUGUAGAAACCCAGCAAUGAUUAUGCACGUUGCAACAGAGGAUUGAGCAUCA
B4: chr8:73046310:73046411:+|3pUTR|ENSG00000147601|msi1|total|mutant (ssRNA)
RNA: GGGAGUUCUACAGUCCGACGAUCUUGUAUUCUUUAAGAACCUUAUUUUGAUAAAAUGUAAAUUUGUUGAACCCUGCCACAUUCCGUAUCCCCACCCCCAAAUCCUGUUCCAAUGAAAAAAUUAAAACCUGAUACGAAAAAAAACAACAGAGGAUUGAGCAUCA
B5: chr4:70820284:70820384:-|3pUTR|ENSG00000132463|msi1_unk|FALSE|overlapping (ssRNA)
RNA: GGGAGUUCUACAGUCCGACGAUCUGAACUGGUAUGGUUUGGCAGAAUAGUUUUAAAUUUUGCUGUAUUUGAUUACUUAGAGAUAGGAAUUUUUAAAAAUCAAAACAAAAAAUACCACAGCUUAGUGUAAAUGACAAUUUGGCGCAACAGAGGAUUGAGCAUCA
B6: chr8:25429562:25429664:-|3pUTR|ENSG00000104756|unk|total|mutant (ssRNA)
RNA: GGGAGUUCUACAGUCCGACGAUCAGAAAAGCACUCAUUUAACCGAUGCCGGGAAACCCGAUAUUGCUGCCUUUUGAAUGGGGCCGGGGGGUUUACCUGGUUUUAUGACCAGGCACCGUAUCUAUUAUAUUUGCUUUUAAACCGCAACAGAGGAUUGAGCAUCA
B7: ENSG00000152661:stop:overlap|stop_codon|ENSG00000152661|stop_codon|NA|stop_codon (ssRNA)
RNA: GGGAGUUCUACAGUCCGACGAUCCUUCAAGCAGAGCCAGCAGUCGUGCCAGCAGCAGACCUCGGCCUGAUGACCUGGAGAUCUAGAUACAGGCUUGAAAGCAUCAAGAUUCCACUCAAUUGUGGAGAAGAAAAAAGGUGCUGUCAACAGAGGAUUGAGCAUCA
B8: chr5:116443554:116446612:-|three_prime_utr|ENSG00000092421|control|control|control (ssRNA)
RNA: GGGAGUUCUACAGUCCGACGAUCCCGCCAGUGUUACAGCUUUCUGUUGCAGCAGAUAAAUGCCAUGUUGGGCAACUAUGUCAUAGAUUUCUGCUCCUCCUCUCUUUUAAUGAAAUAACGUGACCGUUAACGCAAGUAACUCUUCAACAGAGGAUUGAGCAUCA
B9: chr4:42087128:42087229:+|3pUTR|ENSG00000014824|msi1|FALSE|unique (ssRNA)
RNA: GGGAGUUCUACAGUCCGACGAUCAUUUUGUAUAAUAUAGUUCAUACUGUGUCUGUGAGUUUCUUCAGUUACAAAUGGGCAUUUAGUAUAGUUAUAUUGACUAUAACAUGUAAGUAAAUAGCUUUCUACUGACCCUAAGUUAUCCAACAGAGGAUUGAGCAUCA
B10: chr5:159157431:159157536:-|3pUTR|ENSG00000145860|unk|total|mutant (ssRNA)
RNA: GGGAGUUCUACAGUCCGACGAUCCAAAAAGUGUUUUUCAGACCUCGGUAUUCCUAAUGUGGGAUGUGACUUUAUUUUAUUUUCCGCCGCAAAUUUGGAUGCCGACUGACAGACACCGCUGAAUGUCUUAAUAAAUUUAAAUUUCAACAGAGGAUUGAGCAUCA
B11: ENSG00000124766:be:win_3651|3pUTR|ENSG00000124766|bound_else_gene|NA|bound_elsewhere_windowed (ssRNA)
RNA: GGGAGUUCUACAGUCCGACGAUCUCGCUAAAUAUAAUUGUUUUAGUCUUAUGGCAUGAUGAUAGCAUAUGUGUUCAGGUUUAUAGCUGUUGUGUUUAAAAAUUGAAAAAAGUGGAAAACAUCUUUGUACAUUUAAGUCUGUAUCAACAGAGGAUUGAGCAUCA
B12: chr8:140515610:140515764:+|3pUTR|ENSG00000104472|unk|total|mutant (ssRNA)
RNA: GGGAGUUCUACAGUCCGACGAUCUUUUGGAAUCAGUUCUUAUAAACAGCUCGAUUCAGUUUCCGCUAAAUUUACCGUUCCGGCCGUAUGUUACAUUUGAAUUUUUGUCUUAAGAAAAGUUGACUGUUCAGAUAUUUUUCUACUCAACAGAGGAUUGAGCAUCA
B13: chr20:59325757:59325866:+|3pUTR|ENSG00000124205|unk|FALSE|unique (ssRNA)
RNA: GGGAGUUCUACAGUCCGACGAUCUUAUGUGGAUCUGUUCAAAGUAGUCACUGUAUAUACGUAUAGAGAGGUAGAUAGGUAGGUAGAUUUUAAAUUGCAUUCUGAAUACAAACUCAUACUCCUUAGAGCUUGAAUUACAUUUUUCAACAGAGGAUUGAGCAUCA
B14: chr8:140515610:140515764:+|3pUTR|ENSG00000104472|unk|FALSE|unique (ssRNA)
RNA: B12 RNA with C62U, C63A, C74U, C75A, C79U, C80A, C83U, C84A
B15: chr18:9400975:9401076:+|3pUTR|ENSG00000128791|msi1|total|mutant (ssRNA)
RNA: GGGAGUUCUACAGUCCGACGAUCUAUAAAAACCGAUAAUGCUCUUGGACACAUUUUGUAUUAUUCAUGAUCUGAACCGCCGUCCGUUAAAAGAUCAUUUGUAAUAUUAUGAUCAACUGUUAUAAAUUAAGGUCUUAAUACCUUCAACAGAGGAUUGAGCAUCA
B16: chr18:9400975:9401076:+|3pUTR|ENSG00000128791|msi1|FALSE|unique (ssRNA)
RNA: B15 RNA with C32U, C33A, C76U, C77A, C79U, C80A, C83U, C84A
B17: chr20:59325757:59325866:+|3pUTR|ENSG00000124205|unk|total|mutant (ssRNA)
RNA: GGGAGUUCUACAGUCCGACGAUCUUAUGUGGAUCUGUUCAAAGCCGUCACUGUAUAUACGUACCGAGAGGCCGACCGGCCGGCCGAUUUUAAAUUGCAUUCUGAAUACAAACUCAUACUCCUCCGAGCUUGAAUUACAUUUUUCAACAGAGGAUUGAGCAUCA
B18: chr12:50748518:50748596:+|3pUTR|ENSG00000066084|msi1_unk|FALSE|overlapping (ssRNA)
RNA: GGGAGUUCUACAGUCCGACGAUCUCAAAUUCAAACUACAGUACUGUGUAAUUAUGUAUAAAGUUUUUUUAUUUAUUUGAAGUUAGACUAGAUAUACGUUUUUAAAUUUAACAUCUGGCUGGACAGUGUUCUAUUAACUCAUUGCAACAGAGGAUUGAGCAUCA
B19: chr9:74692981:74693082:+|3pUTR|ENSG00000198963|unk|FALSE|unique (ssRNA)
RNA: GGGAGUUCUACAGUCCGACGAUCUUUUAUAUUACUUUAGAAUGUAAUAGGUUUUUGUCCUUAUUUUAUGUCCUGUAAAUUAUUAGUUCAAUACUGUUAGCAUUCCCGGAUAAUGCACACAUGAUUUCUGAAUGUUUUCUGUAACAACAGAGGAUUGAGCAUCA
B20: chr5:159157431:159157536:-|3pUTR|ENSG00000145860|unk|FALSE|bound_elsewhere (ssRNA)
RNA: B10 RNA with C83U, C84A, C86U, C87A, C101U, C102A, C115U, C116A

Residue numbers refer to the chain shown, from its start. Whole data set: some 5,800 sequences, median “enrichment r” near 0.54, cut for the highest 2% near 16. This is one part of a sample in which the highest values are shown more often than they occur.

The assay deals with MSI1 full-length (mouse, UniProt Q61474 1-362). Briefly: nsRBNS (natural sequence RNA bind-n-seq); RBNS binding buffer (assumed for nsRBNS): 25 mM Tris pH 7.5, 150 mM KCl, 3 mM MgCl2, 0.01% Triton X-100, 500 ug/ml BSA, 20 U/ml SUPERase-In, 4 C; UNK is unkempt and MSI1 is Musashi-1; names of the RNAs are library labels; protein concentration not given here; high values mean tight binding.
Sequence of MSI1 full-length (Q61474 whole entry): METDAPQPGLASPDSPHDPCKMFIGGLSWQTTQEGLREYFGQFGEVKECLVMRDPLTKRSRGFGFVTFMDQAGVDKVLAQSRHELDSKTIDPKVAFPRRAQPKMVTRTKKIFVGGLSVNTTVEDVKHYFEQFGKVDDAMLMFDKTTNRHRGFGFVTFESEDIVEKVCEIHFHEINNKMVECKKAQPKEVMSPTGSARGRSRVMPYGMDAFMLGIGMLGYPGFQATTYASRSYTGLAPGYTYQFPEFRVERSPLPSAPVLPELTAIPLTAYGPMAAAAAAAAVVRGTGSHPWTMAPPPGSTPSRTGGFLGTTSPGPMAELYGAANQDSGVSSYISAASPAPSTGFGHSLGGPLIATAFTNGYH
For the molecule B1, the binding signal was found to be 0.725 enrichment R.

Take B2: the binding signal is 0.38 enrichment R.

Molecule B3 showed a binding signal of 0.266 enrichment R.

Regarding B4, the binding signal was found to be 2.83 enrichment R.

The molecule B5 came in with a binding signal of 4.91 enrichment R.

Consider B6, for which the binding signal was determined as 0.472 enrichment R.

As for B7, the binding signal amounted to 0.49 enrichment R.

For the molecule B8, the binding signal was found to be 0.417 enrichment R.

B9 displayed a binding signal of 2.94 enrichment R.

In turn, B10 displayed a binding signal of 0.361 enrichment R.

With B11, the binding signal was determined as 2.43 enrichment R.

Regarding B12, the binding signal was found to be 0.336 enrichment R.

B13 yielded a binding signal of 20.2 enrichment R.

In the case of B14, the binding signal came out at 69.1 enrichment R.

B15 displayed a binding signal of 0.599 enrichment R.

On to B16, for which the binding signal came out at 24 enrichment R.

For the molecule B17, the binding signal was found to be 0.342 enrichment R.

B18 yielded a binding signal of 5.2 enrichment R.

On to B19, for which the binding signal was 2.02 enrichment R.

For B20, the binding signal came to 23.3 enrichment R.
